For some of these results: Potency and affinity values are given separately.
Tests used:
Set-up in all cases: scale not given: direction of the effect not stated beside the values
[1] = target: Protein translocase subunit SecA (Escherichia coli (strain K12)) (UniProt P10408); test: Assay to Identify E. coli SecA ATPase Inhibitors; type: functional; settings: 30 µM
[2] = target: T1, Ubiquitin-activating enzyme e1, putative (Leishmania donovani (strain BPK282A1)) (UniProt E9BSI1); test: Leishmania donovani Ubiquitin Activating Enzyme (LdE1); type: functional; settings: 30 µM
T1 sequence (whole entry): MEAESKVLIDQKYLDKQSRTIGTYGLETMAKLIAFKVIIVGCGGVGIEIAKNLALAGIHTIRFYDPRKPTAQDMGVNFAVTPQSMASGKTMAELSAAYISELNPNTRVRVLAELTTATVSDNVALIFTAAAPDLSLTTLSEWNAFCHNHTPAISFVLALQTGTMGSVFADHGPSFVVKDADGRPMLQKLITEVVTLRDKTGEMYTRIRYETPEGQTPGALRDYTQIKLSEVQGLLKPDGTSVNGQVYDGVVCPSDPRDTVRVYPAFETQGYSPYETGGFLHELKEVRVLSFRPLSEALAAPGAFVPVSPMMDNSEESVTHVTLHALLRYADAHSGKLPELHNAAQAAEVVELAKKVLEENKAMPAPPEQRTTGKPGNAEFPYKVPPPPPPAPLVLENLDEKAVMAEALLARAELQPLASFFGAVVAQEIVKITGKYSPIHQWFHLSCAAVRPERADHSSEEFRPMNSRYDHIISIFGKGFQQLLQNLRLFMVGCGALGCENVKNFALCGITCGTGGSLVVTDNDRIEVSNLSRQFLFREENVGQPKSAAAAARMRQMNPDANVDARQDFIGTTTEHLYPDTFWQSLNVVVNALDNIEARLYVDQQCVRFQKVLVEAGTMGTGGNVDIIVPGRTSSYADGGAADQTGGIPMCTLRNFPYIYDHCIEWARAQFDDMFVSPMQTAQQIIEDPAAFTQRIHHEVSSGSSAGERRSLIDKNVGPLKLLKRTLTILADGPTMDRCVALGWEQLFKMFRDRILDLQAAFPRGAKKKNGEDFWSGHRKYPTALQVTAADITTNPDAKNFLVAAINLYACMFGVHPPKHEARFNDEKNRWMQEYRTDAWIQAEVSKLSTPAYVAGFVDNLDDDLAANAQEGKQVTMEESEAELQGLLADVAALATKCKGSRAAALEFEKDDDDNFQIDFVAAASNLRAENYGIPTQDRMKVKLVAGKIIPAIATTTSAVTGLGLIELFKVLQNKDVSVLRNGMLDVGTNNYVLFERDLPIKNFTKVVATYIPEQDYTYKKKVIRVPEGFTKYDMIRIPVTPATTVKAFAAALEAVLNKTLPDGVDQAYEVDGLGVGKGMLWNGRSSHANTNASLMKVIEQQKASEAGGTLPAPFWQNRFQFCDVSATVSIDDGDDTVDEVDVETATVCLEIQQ

[3] = target: AMP-activated protein kinase, AMPK (Homo sapiens) (UniProt P54646+O43741+P54619+Q9UGJ0+Q9Y478+Q13131+Q9UGI9); test: AMP-dependent Kinase enzyme assay. An in vitro enzyme assay that detects ADP turnover that is directly proportional to AMPK activity. This uses naive AMPK that is activated during the assay with MK-8722; type: functional; settings: 30 µM
[4] = target: Sialic acid-binding Ig-like lectin 9 (Homo sapiens) (UniProt Q9Y336); test: Hs-Siglec9 ALPHAscreen SOP 20170721; settings: 10 µM
[5] = tested on: Trypanosoma cruzi; test: Trypanosoma cruzi phosphomannomutase and mannose-1-phosphate guanylyltransferase assay; type: functional; settings: 10 µM
[6] = target: T2, Arginase-2, mitochondrial (Homo sapiens) (UniProt P78540); test: in vitro enzyme assay to detect the production of urea directly proportional to the activity of Arginase II; type: functional; settings: 33.3 µM; further: in the data most compounds retested in dose-response had high values
T2 sequence (whole entry): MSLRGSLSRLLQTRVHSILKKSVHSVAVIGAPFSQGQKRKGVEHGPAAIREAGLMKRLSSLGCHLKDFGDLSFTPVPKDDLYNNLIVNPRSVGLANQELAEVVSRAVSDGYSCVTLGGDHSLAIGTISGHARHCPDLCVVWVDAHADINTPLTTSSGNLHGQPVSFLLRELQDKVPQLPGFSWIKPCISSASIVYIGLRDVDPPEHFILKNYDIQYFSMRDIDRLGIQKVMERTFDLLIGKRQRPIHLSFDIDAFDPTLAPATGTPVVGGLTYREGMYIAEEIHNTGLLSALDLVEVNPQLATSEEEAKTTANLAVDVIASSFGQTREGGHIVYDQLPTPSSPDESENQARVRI

[7] = target: T3, Proteasome subunit beta (Trypanosoma cruzi) (UniProt O96673); test: Trypanosoma cruzi proteasome chymotrypsin-like activity (TcProtChymo) assay.; further: in the data most compounds retested in dose-response had high values; type: functional; settings: 9.37 µM
T3 sequence (whole entry): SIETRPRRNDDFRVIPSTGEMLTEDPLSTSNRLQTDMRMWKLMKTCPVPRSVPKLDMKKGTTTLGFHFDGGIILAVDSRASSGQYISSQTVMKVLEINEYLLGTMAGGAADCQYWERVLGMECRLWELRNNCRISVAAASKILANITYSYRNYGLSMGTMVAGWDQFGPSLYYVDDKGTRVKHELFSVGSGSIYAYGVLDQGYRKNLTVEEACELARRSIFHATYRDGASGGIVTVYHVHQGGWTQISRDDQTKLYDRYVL

[8] = species: Homo sapiens; test: To identify inhibition of the IFN signalling (Jak-Stat) pathway via expression of an eGFP reporter gene under the control of an IFN-stimulated response element (ISRE) containing MxA promoter.; type: functional; settings: 30 µM
[9] = target: T4, Tyrosyl-tRNA synthetase, putative (Trypanosoma cruzi (strain CL Brener)) (UniProt Q4DSP6); test: Trypanosoma cruzi tyrosyl tRNA synthetase (TcYRS) _High Tyrosine SOP; type: functional; settings: 30 µM; further: in the data most compounds retested in dose-response had high values
T4 sequence (whole entry): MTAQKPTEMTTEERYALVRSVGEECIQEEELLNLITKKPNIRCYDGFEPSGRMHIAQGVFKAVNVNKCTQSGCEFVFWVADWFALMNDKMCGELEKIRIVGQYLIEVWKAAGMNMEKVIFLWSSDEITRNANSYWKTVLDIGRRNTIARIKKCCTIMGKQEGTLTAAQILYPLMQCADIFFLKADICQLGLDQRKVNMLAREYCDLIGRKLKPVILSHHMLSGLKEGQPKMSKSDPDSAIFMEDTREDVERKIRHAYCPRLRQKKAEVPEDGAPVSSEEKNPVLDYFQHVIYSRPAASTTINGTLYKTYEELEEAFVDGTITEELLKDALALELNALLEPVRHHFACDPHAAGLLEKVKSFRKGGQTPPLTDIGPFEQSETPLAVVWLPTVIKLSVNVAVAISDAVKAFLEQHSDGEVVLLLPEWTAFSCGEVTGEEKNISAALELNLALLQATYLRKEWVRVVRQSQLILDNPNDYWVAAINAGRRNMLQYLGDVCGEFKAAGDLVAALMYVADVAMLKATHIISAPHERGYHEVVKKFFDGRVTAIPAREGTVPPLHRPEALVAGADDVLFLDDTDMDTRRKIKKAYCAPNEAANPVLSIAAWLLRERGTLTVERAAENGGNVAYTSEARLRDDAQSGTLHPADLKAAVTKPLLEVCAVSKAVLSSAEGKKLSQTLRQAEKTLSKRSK

[10] = target: T4, Tyrosyl-tRNA synthetase, putative (Trypanosoma cruzi (strain CL Brener)); test: Trypanosoma cruzi tyrosyl tRNA synthetase (TcYRS) SOP; type: functional; settings: 30 µM
[11] = target: Chromo domain-containing protein 1 (Saccharomyces cerevisiae (strain ATCC 204508 / S288c) (Baker's yeast)) (UniProt P32657); test: ScCHD-1 Enzyme Inhibition Assay; type: functional; settings: 30 µM; further: in the data most compounds retested in dose-response had high values
Chain of Chromo domain-containing protein 1 (Saccharomyces cerevisiae (strain ATCC 204508 / S288c) (Baker's yeast)) (P32657 whole entry, the tested form may be a part): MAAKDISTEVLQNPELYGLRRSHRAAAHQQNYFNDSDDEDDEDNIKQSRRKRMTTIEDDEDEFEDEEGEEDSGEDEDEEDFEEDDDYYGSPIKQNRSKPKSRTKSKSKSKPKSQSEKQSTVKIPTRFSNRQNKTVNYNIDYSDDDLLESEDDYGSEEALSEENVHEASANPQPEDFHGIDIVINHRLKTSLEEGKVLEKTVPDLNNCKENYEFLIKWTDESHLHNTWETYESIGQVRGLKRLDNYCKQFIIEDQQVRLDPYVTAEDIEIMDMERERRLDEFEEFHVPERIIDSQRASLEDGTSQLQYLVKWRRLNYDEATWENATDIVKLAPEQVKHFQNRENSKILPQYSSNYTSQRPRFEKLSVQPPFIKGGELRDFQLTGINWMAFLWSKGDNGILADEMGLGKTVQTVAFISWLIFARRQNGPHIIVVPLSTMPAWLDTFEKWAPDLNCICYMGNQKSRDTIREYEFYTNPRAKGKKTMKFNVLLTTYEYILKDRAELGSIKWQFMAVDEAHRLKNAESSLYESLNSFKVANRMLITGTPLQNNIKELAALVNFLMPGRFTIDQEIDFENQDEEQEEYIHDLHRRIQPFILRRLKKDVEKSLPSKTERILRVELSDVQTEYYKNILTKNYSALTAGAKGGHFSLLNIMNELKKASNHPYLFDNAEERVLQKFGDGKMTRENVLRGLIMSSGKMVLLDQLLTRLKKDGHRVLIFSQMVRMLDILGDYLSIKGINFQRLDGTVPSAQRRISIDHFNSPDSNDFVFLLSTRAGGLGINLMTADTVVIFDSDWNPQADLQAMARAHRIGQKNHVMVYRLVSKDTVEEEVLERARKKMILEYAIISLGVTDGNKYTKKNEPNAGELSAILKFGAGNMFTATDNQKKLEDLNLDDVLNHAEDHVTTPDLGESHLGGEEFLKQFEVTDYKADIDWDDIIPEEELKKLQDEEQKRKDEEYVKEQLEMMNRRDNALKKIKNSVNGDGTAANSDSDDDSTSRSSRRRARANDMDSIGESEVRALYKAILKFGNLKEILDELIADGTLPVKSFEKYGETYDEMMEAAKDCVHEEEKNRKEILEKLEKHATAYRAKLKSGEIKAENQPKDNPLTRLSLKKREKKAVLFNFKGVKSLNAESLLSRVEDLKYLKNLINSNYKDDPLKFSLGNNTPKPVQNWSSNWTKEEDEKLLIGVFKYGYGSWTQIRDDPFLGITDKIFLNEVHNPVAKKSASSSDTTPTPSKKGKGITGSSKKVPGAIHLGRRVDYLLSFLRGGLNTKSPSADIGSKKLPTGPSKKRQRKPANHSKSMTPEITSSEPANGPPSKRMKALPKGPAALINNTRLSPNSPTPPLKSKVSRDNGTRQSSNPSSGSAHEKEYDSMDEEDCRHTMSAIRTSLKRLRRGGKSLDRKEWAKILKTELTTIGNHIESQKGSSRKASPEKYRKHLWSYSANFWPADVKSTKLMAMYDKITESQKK

Chain of Sialic acid-binding Ig-like lectin 9 (Homo sapiens) (Q9Y336 whole entry): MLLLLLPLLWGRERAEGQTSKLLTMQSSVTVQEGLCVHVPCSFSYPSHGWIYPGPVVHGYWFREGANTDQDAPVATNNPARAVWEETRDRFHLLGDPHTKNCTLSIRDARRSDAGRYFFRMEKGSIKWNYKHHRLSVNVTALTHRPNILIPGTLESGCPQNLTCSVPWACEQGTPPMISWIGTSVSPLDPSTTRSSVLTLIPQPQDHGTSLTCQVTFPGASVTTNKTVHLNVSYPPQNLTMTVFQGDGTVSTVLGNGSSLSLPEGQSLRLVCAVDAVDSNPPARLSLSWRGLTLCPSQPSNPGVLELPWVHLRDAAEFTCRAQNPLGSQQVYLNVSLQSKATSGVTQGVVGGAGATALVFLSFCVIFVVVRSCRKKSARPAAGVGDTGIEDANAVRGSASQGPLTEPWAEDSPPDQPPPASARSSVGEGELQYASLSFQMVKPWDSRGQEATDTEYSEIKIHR
Chain of Protein translocase subunit SecA (Escherichia coli (strain K12)) (P10408 whole entry): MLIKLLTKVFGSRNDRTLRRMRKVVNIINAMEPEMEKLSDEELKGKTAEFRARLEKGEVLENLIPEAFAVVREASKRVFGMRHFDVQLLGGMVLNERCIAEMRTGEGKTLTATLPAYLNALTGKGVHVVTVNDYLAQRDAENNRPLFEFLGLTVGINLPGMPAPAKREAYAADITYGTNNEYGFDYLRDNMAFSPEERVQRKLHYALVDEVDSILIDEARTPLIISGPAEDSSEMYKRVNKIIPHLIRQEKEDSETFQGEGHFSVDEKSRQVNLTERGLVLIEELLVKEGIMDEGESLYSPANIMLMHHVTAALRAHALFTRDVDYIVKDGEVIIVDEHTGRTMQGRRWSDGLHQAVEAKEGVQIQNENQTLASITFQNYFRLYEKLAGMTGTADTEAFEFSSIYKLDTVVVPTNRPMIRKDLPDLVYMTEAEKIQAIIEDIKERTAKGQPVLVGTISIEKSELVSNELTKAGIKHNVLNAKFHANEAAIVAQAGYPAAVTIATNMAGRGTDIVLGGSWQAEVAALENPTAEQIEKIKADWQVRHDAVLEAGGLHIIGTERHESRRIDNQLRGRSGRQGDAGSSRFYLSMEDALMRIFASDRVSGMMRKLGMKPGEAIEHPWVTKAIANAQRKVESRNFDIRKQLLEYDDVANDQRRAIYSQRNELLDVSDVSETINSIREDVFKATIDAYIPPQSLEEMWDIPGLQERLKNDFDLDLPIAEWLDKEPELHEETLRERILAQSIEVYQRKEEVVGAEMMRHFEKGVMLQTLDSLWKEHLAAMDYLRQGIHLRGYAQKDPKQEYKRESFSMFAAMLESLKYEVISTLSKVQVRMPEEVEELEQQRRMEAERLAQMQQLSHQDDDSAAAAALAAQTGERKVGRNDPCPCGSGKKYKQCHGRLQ

Structure (SMILES) | Percent Effect [1] [%] | Percent Effect [2] [%] | Percent Effect [3] [%] | Percent Effect [4] [%] | Percent Effect [5] [%] | Percent Effect [6] [%] | Percent Effect [7] [%] | Percent Effect [8] [%] | Percent Effect [9] [%] | Percent Effect [10] [%] | Percent Effect [11] [%]
O=C(NC(Cc1ccsc1)c1nccs1)C1CCOCC1 (stereo not given) | -2.92 | 9.46 | 12.2 | 0.886 | -4.74 | -0.232 | 3.12 | 10.9 | 1.07 | 9.09 | 7.79
Cc1cc(C)c(CNC(=O)N(C)CC2CCCCO2)c(=O)[nH]1 (stereo not given) | -3.05 | 7.89 | 2.98 | -2.11 | -8.84 | 3.06 | 14.2 | 30.1 | 4.41 | 9.76 | -2.04
O=C(NCC1CC1)C1CN(C(=O)c2ccncc2)CC12CCOCC2 (stereo not given) | 1.79 | 15.6 | -0.39 | -4.66 | 0.296 | 4.52 | 17.6 | 28.1 | 2.12 | 19.2 | -10.9
CCN(Cc1ccc2c(c1)OCO2)C(=O)CCc1c(C)nc(C)[nH]c1=O | -1.41 | 5.26 | 1.51 | 7.45 | -4.32 | 9.96 | 6.85 | 21.9 | 3.43 | 9.76 | -1.69
CS(=O)(=O)NCC(=O)N1CCCC1c1noc(C2CC2)n1 (stereo not given) | -3.88 | 16 | -6.02 | 25.8 | 4.19 | 41.1 | 5.58 | 0.475 | 4.92 | 13.6 | -6.99
COCCC(=O)N1CC2(CCN(Cc3cccc(Cl)c3)CC2)C1 | -1.79 | 5.33 | 5.28 | 2.57 | -7.09 | 3.03 | 10.8 | 6 | 4.25 | 11.5 | -4.02
CCOCCCNC(=O)c1nn(CC)cc1Cl | -0.389 | 14.7 | -2.38 | -8.09 | 3.14 | -8.28 | 12.8 | 18.8 | 5.29 | 12.8 | -10.4
Cc1ncnc2c1CCN(Cc1ccc3c(c1)OCO3)CC2 | -2.54 | 13.7 | -1.53 | 8.83 | 3.97 | 1.2 | 6.08 | -10.2 | 3.12 | 11.1 | -2.7
COc1cc(CNCCc2cnn(C)c2)cc2c1OCCO2 | -5.21 | 10.5 | 1.71 | 15.7 | 1.32 | -1.92 | 10.2 | 0.122 | 4.41 | 12.2 | -6.6
COCc1ccc(CN2CCC(O)(Cn3ccc4ncccc43)CC2)o1 | -1.21 | 2.67 | -2.95 | 1.83 | 5.51 | 0.233 | 9.07 | 7.16 | 2.13 | 3.85 | -6.45
Cc1nc(CC(=O)N2CCCCC2c2ccn3ccnc3n2)cs1 (stereo not given) | -1.88 | -4.05 | 11.6 | 4.95 | -1.78 | -3.02 | 12.6 | 7.12 | -1.07 | 1.3 | -15.1
CCc1nnsc1C(=O)NCCn1nc2ccccn2c1=O | -5.54 | 18.9 | -7.77 | 20.2 | 5.66 | 4.25 | 8.8 | -0.849 | 6.93 | 18.3 | -9.16
COCC1CN(C(=O)COc2ccccc2)Cc2cn(C)nc21 (stereo not given) | 1.54 | -2.6 | 1.75 | 4.23 | -2.27 | -8.39 | 1.39 | 9.62 | -5.29 | -1.28 | -6.88
CCc1nc(C2CCCN2C(=O)CCc2ccc3c(c2)OCO3)no1 (stereo not given) | -3.47 | -5.41 | 2.98 | 5.83 | 3.62 | -3.14 | -6.46 | 10.2 | 1.98 | 1.22 | 10.8
NC(=O)CSCC(=O)N1CCc2cc(Cl)cc(Cl)c2C1 | -5.75 | 15.6 | 4.28 | 36.8 | 6.98 | -57.9 | 9.15 | -7.69 | 3.23 | 8.64 | -8.22
CC1N(CC2CC2)C(=O)COC12CCN(Cc1nccs1)CC2 (stereo not given) | -2.73 | 11 | -7.81 | 11.6 | 5.56 | -2 | 11.2 | -5.88 | 4.17 | 6.17 | -5.43
COCCN1CCN(C(=O)C2CC=CC2)Cc2cccnc21 | -4.04 | 8 | 10.1 | 4.75 | 7.14 | -55.4 | 10.4 | -18.4 | 3.12 | 17.5 | -7.24
CC(C)c1nc2c(n1C)CCN(CC(=O)Nc1nccs1)C2 | -4.97 | 15.6 | 1.78 | -4.17 | -0.686 | 3.58 | 15.3 | -3.14 | 9.52 | 21.2 | -18
CC(Oc1ccccc1C(F)(F)F)C(=O)NS(=O)(=O)C(C)C (stereo not given) | 7.54 | 0 | 5.54 | -3.2 | 4.88 | -2.92 | 14.1 | -2.84 | 6.93 | 11 | -6.88
Cc1ncnc2c1CCN(Cc1ccccn1)CC2 | -2.86 | -2.74 | -0.577 | 1.97 | -3.57 | -0.798 | 1.46 | -16.5 | 3.12 | -1.24 | 5.72

— ChEMBL document CHEMBL3988442, “University of Dundee, Small-Polar-MMV Screening Library” (2021)
